Screening results from PubChem BioAssay.
FLuc modulator = firefly luciferase modulation, counter-screen for miR-21 project; purified FLuc, Km substrates, luminescence inhibition; Potency, µM (top dose mostly 57.5 µM), hits mostly inhibitors; 360,000 compounds, 6.9% hits; AID 588342; also: nearly all actives have a fitted effect of over 55% in size
Target sequence (P08659 whole entry, looked up): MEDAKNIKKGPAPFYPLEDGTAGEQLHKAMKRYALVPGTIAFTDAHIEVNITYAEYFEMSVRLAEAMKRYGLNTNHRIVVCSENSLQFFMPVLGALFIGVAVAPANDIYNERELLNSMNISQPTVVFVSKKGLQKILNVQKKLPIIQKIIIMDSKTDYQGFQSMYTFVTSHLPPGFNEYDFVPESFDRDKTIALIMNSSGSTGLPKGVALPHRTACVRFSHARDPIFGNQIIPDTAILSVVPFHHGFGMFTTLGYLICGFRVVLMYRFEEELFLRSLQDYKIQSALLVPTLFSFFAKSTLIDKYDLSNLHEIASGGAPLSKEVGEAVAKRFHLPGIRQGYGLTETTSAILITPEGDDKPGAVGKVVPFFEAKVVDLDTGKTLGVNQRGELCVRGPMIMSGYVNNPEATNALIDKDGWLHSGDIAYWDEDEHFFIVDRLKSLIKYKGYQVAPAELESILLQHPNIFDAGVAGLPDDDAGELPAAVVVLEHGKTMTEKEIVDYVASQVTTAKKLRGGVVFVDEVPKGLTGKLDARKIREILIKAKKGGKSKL
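Purified P. pyralis luciferase, 10 nM final, with Km-level 10 uM D-luciferin and 10 uM ATP in 50 mM Tris acetate pH 7.5, 10 mM Mg acetate, 0.01% Tween-20, 0.05% BSA; 6-point qHTS titration about 60 µM downward; luminescence read.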
NPC1 promoter act = activates the NPC1 promoter; AID 485313; Huh7 NPC1 promoter luciferase reporter, 24 h; 320,000 compounds, 2.4% hits; Potency, µM (top dose mostly 9.22 µM), most hits filed as activators; also: nearly all actives have a fitted effect of over 60% in size
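Huh7 reporter cells (NPC1 promoter driving luciferase) are dosed with compound for 24 h at 37 °C, 5% CO2; luciferase detection reagent is then added and luminescence measured after 10 min at ambient temperature.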
Rab9 promoter act = activates the Rab9 promoter. Huh7 Rab9 promoter-luciferase reporter, luminescence, 24 h. Potency, µM (titrated, usually from 9.22 µM), hits mostly activators. 320,000 compounds, 2.8% hits; also: nearly all actives have a fitted effect of over 60% in size
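Promoter activation is measured as luciferase luminescence in Huh7 cells stably transfected with a Rab9 promoter–luciferase construct, following 24 h compound exposure at 37 °C and 10 min reagent incubation at ambient temperature.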
ELG1 repair inh = blocks ELG1-dependent DNA repair in HEK293T cells | Potency, µM (doses to about 46.1 µM), usual class: inhibitors | HEK293T ELG1-luciferase reporter, luminescence, 16 h; DNA damage induced by 5-fluorouridine | 330,000 compounds, 2.3% hits; also: nearly all actives have a fitted effect of over 55% in size
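Luminescence from the luciferase reporter, measured 30 min after ONE-Glo reagent at room temperature, was the read-out. Beforehand, 2,000 cells per well were exposed for 16 hr at 37 °C to 5-fluorouridine together with compound or vehicle.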
SMN2 splice enh = SMN2 splice variant enhancement. HEK293 SMN2-luciferase splicing reporter, luminescence, 30-36 h. Potency, µM (doses to about 46.1 µM), usual class: activators. 210,000 compounds, 2.8% hits; also: nearly all actives have a fitted effect of over 55% in size
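qHTS luciferase splicing reporter: luminescence rises when SMN2 exon 7 is included in transfected HEK293 cells. Compound exposure lasted 30-36 h at 37C, with 4.5 mM final sodium butyrate as control, followed by a ONE-Glo read.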
ELG1 genotox = genotoxicity induction in ELG1-luciferase HEK293T cells. HEK293T ELG1-luciferase reporter, luminescence, 16 h. Potency, µM (series often up to 46 µM), hits mostly activators. 330,000 compounds, 1.3% hits. AID 504466; also: nearly all actives have a fitted effect of over 60% in size
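Genotoxicity was scored as increased ELG1-luciferase reporter signal, measured by ONE-Glo luminescence (30 min, room temperature). Compound or vehicle exposure of the HEK293T reporter cells lasted 16 hr at 37°C.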
Hits are given with their value; n = inactive; u = inconclusive; x = not tested or not shown; [ ] = remark or other dose. In the library only some 9.2% were active in any assay of this set; here they are far more common. Calls follow the shape of the dose curve; as a rule, active = well fitted curve in the direction sought with a large enough effect; inconclusive = small, poorly fitted or top-dose-only effect, or another doubt; inactive = no such curve, though single readings can be large; an effect the other way counts as inactive or inconclusive.

SMILES	FLuc modulator	NPC1 promoter act	Rab9 promoter act	ELG1 repair inh	SMN2 splice enh	ELG1 genotox
CCn1c(O)c(N=Nc2cccc(S(=O)(=O)N3CCOCC3)c2)c(=O)n(CC)c1=S	n	n	n	18µM	x	n
CCOc1ccc(/C=C/C(=O)C(C(N)=O)=C2SCCS2)cc1	1.69µM	u	u	u	n	n
CCc1ccc2nc(N3CCC(C(=O)N4CCC5(CC4)OCCO5)CC3)sc2c1	9.5µM	n	n	u	n	u
CC(C)(C)OC(=O)N1CC(O)CC1C(=O)OCC(=O)c1ccc(-c2ccccc2)cc1 (stereo unspecified)	n	n	n	n	n	n
O=C1NC(=O)N(c2cccc(Cl)c2)C(=O)/C1=C\c1ccc(Sc2nc3ccccc3[nH]2)o1	23.9µM	n	n	n	n	n
C/C(=C\C(=O)c1ccc(Br)cc1)NCc1ccccc1	24µM	n	n	u	n	u
Nc1nc(N)c(N=Nc2ccc([As](=O)(O)O)cc2)c(=O)[nH]1	x	x	x	x	n[9.22 µM]	x
CC(C)(C)c1csc(NC(=O)Nc2ccccc2)n1	3.4µM	4µM	1.8µM	u	7.9µM	n
CN1C(=O)C(=Cc2c(OCc3cnc(Cl)s3)ccc3ccccc23)C(=O)N(C)C1=O	19µM	n	u	n	n	u
CCCC[C@H]1C(=O)O[C@H](C)[C@H](NC(=O)c2cccc(NC=O)c2OC)C(=O)O[C@@H](C)[C@@H]1OC(=O)CC(C)C	x	x	x	x	n	x
CN(C)C(=O)Oc1ccc(-c2cn3cc(Cl)ccc3n2)cc1	0.95µM	0.71µM	0.4µM	u	8.9µM	u
C(=NCCN1CCOCC1)=NC1CCCCC1	x	x	x	x	n[9.22 µM]	x
COc1ccc(-c2cc(=NCCC(=O)O)c3cc(C)ccc3o2)cc1	13µM	u	u	u	x	u
O=C(O)c1cc[c]([Hg][Cl])cc1	6.75µM	n	n	n	n	n
COc1cccc(C(=O)C2CCCN(Cc3ccc(F)cc3)C2)c1 (stereo unspecified)	n	n	n	n	x	n
N#CC(C#N)=NNc1ccc(-n2ccc(C(F)(F)F)n2)cc1	15µM	n	n	u	x	n
Cc1ccc(-n2c(/C=C/c3ccc4c(c3)OCO4)nc3ccccc3c2=O)cc1	n	n	n	18µM	n	n
CSCC[C@@H](N)P(C)(=O)O	x	x	x	x	n[9.22 µM]	x
Cc1ccc2nc(N3CCC(C(=O)N4CCC5(CC4)OCCO5)CC3)sc2c1	12µM	u	u	u	x	n
CCNC(C)(C)[C@@H](SS)c1ccc(Br)cc1	x	x	x	x	n[9.22 µM]	x
COc1cc(C=C2C(=O)NC(=O)NC2=O)ccc1OCc1ccc([N+](=O)[O-])cc1	9.53µM	n	n	u	u	20.6µM
O=c1c2ccccc2nc(/C=C/c2ccc3c(c2)OCO3)n1-c1cccc(O)c1	n	n	n	16µM	n	n
CCOc1ccc(N)cc1	x	x	x	x	n	x
CCn1c(O)c(N=Nc2ccc(S(=O)(=O)N3CCOCC3)cc2)c(=O)n(CC)c1=S	n	n	n	u	x	n
Nc1ccc(Oc2cccc(Oc3ccc(N)cc3)c2)cc1	19µM	n	n	n	n	n
C=C(CC1(CNP(=O)(c2ccccc2)c2ccccc2)CC1)c1ccccc1	x	x	x	x	n	x
O=C(O)CCn1cc(C=C2C(=O)NC(=S)NC2=O)c(-c2cc3ccccc3oc2=O)n1	16.9µM	n	n	n	n	n
CCOc1ccc(N2C(=O)NC(=O)/C(=C\c3ccc(N4CCOCC4)cc3C)C2=O)cc1	u	n	n	u	n	n
C[As+](C)(c1ccc(Br)c([N+](=O)[O-])c1)c1ccc(Br)c([N+](=O)[O-])c1.O=[N+]([O-])O	x	x	x	x	n[9.22 µM]	x
O=C(O)[C@H]1C2c3ccccc3C(c3ccccc32)[C@@H]1C(=O)NCC1CC1	x	x	x	x	n[9.22 µM]	x
